Molecules are shown by their SMILES. Several values for one entry are separate records, joined by “and”; a condition that tells them apart may be missing. Equal entries are not always repeated. A number with no mark means an inactive call. Records with an inconclusive call do not appear. Activity calls are given as the source filed them. Unless noted, the call rests on the fitted dose curve; in most records, active means well fitted curve in the direction sought with a large enough effect; inconclusive means small, poorly fitted or top-dose-only effect, or another doubt; inactive means no such curve, though single readings can be large; an effect the other way counts as inactive or inconclusive.

This is an account of results in PubChem BioAssay (NCATS).

Assay [1] in a line: Cellular Toxicity (caspase-3) SHSY5Y (AID 657). In a few lines:
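Cells plated and incubated 5 h at 37 °C, dosed over a concentration range, incubated 16 h, then given Caspase-Glo 3/7 reagent for 1 h at room temperature before luminescence reading. Staurosporine (10 uM) defined full stimulation.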

Assay [2] is described as follows: Cellular Toxicity (caspase-3) BJ (AID 658).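 Further: 0% = DMSO basal and 100% = 10 µM staurosporine.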 Summed up:
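Luminescent aminoluciferin-substrate cleavage reports caspase 3/7 activity in normal human BJ fibroblasts after 16 hr compound exposure at 37 °C. Normalized to DMSO (basal) and 10 uM staurosporine (100%); AC50 from Hill fit of concentration-response.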

A short description of assay [3]: Cellular Toxicity (caspase-3) N2a (AID 665).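 Further: compound exposure lasted 16 h at 37 °C before readout.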 In a few lines:
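Mouse N2a neuroblastoma cells (1500/well) were treated with compounds for 16 h at 37 °C, then caspase-3/7 activity was read by Caspase-Glo luminescence after 1 h at room temperature. Data were normalized to DMSO and 10 uM staurosporine; AC50 from Hill fits.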

Assay [4] can be described thus: Cellular Toxicity (caspase-3) Renal Proximal Tubule (AID 667).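 Further: cells exposed to compound for 16 hours at 37 °C before detection; 0% = DMSO basal and 100% = 10 µM staurosporine.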 In a few lines: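 In qHTS format, rat primary proximal tubule cells seeded at 1000 per well are exposed to compounds for 16 hours at 37 °C. An increase in Caspase-Glo 3/7 luminescence indicates caspase activation.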
The nature of assay [5]: MultiTox-Fluor Cytotoxicity Assay - LYMP1-001 - Dead Cells (AID 946). Summed up: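 Cytotoxicity as increased dead-cell protease fluorescence (bis-AAF-R110, 485/520 nm), read 60 min after MultiTox-Fluor reagent. Human lymphoblastoid line exposed 16 h; Hill-fitted AC50, with DMSO as 0% and 15 uM tetraoctylammonium bromide as 100%.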
Assay [6] can be described thus: Cell Viability - LYMP1-002 - Assay at 16 hr (AID 948).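 Further: 0% = DMSO alone and full effect = 92 µM tetraoctylammonium bromide.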 Summed up: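 Acute cytotoxicity is scored as a concentration-dependent fall in intracellular ATP in a human lymphoblastoid line (LYMP1-002) after 16 hr compound exposure at 37 C, measured by luciferase luminescence.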
Assay [7] in a line: MultiTox-Fluor Cytotoxicity Assay - LYMP1-003 - Dead Cells (AID 961). Further: nearly all actives have a fitted effect of over 70% in size. Further: potency means the concentration at half of the fitted maximal effect. Summed up: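 Dead-cell protease release, detected as bis-AAF-R110 fluorescence at 485/520 nm, was measured in LYMP1-003 cells after 16 h compound treatment at 37 C. AC50 values came from Hill-modeled qHTS curves normalized to DMSO (0%) and 15 uM tetraoctylammonium bromide (100%).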
A short description of assay [8]: Cell Viability - LYMP1-003 - Assay at 24 hr (AID 963).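 Further: plate controls were DMSO only for no effect and tetraoctylammonium bromide positive control for full effect.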 In a few lines: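 Human lymphoblastoid LYMP1-003 cells (2500/well) were rested 5 hr at 37 C, then exposed to compounds in complete medium for 24 hr at 37 C. Cellular ATP was quantified by CellTiter-Glo luminescence, and AC50 values came from Hill fits of concentration-response data.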
Assay [9] in a line: Cell Viability - LYMP2-003 (AID 965).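 Further: cells exposed to compounds for 24 h before reading; 0% = DMSO only and full effect = 92 µM tetraoctylammonium bromide; nearly all actives have a fitted effect of over 50% in size.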 Summed up:
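Acute cytotoxicity is scored as a concentration-dependent drop in intracellular ATP, measured by luciferase luminescence in human lymphoblastoid cells treated for 24 hours at 37 C. AC50 values derive from Hill-equation modelling.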

Assay [10] can be described thus: Cell Viability - LYMP2-013 (AID 970). Further: nearly all actives have a fitted effect of over 55% in size. Further: potency means the concentration at half of the fitted maximal effect. In a few lines: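 Human lymphoblastoid cells, 2500/well, were preincubated 5 hr at 37 C, then treated with compounds for 24 hr at 37 C in complete medium. Intracellular ATP was read by CellTiter-Glo luminescence; AC50 from Hill-equation fits of concentration-response data.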
Assay [11] in a line: Cell Viability - LYMP2-019 (AID 973). Further: nearly all actives have a fitted effect of over 55% in size. Further: potency means the concentration at half of the fitted maximal effect. Summed up:
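Human lymphoblastoid cells were seeded at 2500 cells/well, preincubated 5 hr at 37 C, then exposed to compounds for 24 hr at 37 C in complete medium. Intracellular ATP was measured by CellTiter-Glo luminescence; AC50 from Hill fits.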

Assay [12] in a line: Cell Viability - LYMP2-008 (AID 980). Further: on the % scale 0 is the no-effect control and ±100 the full control effect; nearly all actives have a fitted effect of over 60% in size. Summed up: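 Human lymphoblastoid cells (2500/well) were plated, held 5 hr at 37 C, then exposed to compounds for 24 hr at 37 C in complete medium. Intracellular ATP was read by CellTiter-Glo luminescence; AC50 from Hill-fitted concentration-response.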
Assay [13] is described as follows: Cell Viability - LYMP2-012 (AID 982).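 Further: cellular ATP by luciferase luminescence where a drop means cytotoxicity; cells exposed to compound for one day before reading; 0% = DMSO only and full loss = 92 µM tetraoctylammonium bromide; nearly all actives have a fitted effect of over 55% in size.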
Assay [14] can be described thus: Cell Viability - LYMP2-016 (AID 984). Further: on the % scale 0 is the no-effect control and ±100 the full control effect; nearly all actives have a fitted effect of over 55% in size. Summed up:
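Acute toxicity in a Coriell human lymphoblastoid line is scored as loss of intracellular ATP over 24 h of treatment in complete medium. CellTiter-Glo signal is fitted across concentrations with the Hill equation to give AC50.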

A short description of assay [15]: Cell Viability - LYMP1-002 - Assay at 24 hr (AID 993). Further: on the % scale 0 is the no-effect control and ±100 the full control effect. In a few lines:
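Human lymphoblastoid LYMP1-002 cells, 2500/well in complete medium, were treated with compounds for 24 h at 37 C; intracellular ATP was read by CellTiter-Glo luminescence. AC50 values came from Hill-equation fits of qHTS concentration-response data.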

The nature of assay [16]: Cell Viability - LYMP1-002 - Assay at 40 hr (AID 994).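 Further: 0% = DMSO only and full inhibition = 92 µM tetraoctylammonium bromide; nearly all actives have a fitted effect of over 60% in size.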 In a few lines: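 Human lymphoblastoid cells, 2500/well in complete medium, were preincubated 5 hr at 37 C, then exposed to compounds for 40 hr at 37 C. Intracellular ATP was read by CellTiter-Glo luminescence after 30 min at room temperature; AC50 from Hill-equation fits.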
A short description of assay [17]: qHTS Assay for Identification of Small Molecule Inducers of Hypoxia Response (AID 2120; active means well fitted curve in the direction sought with a large enough effect in the signal ratio, with a control signal flat, not every such curve was filed as active; the % refers to the signal ratio; further: 0% is about no effect). In a few lines: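 HRE-beta-lactamase reporter in CellSensor HRE-bla ME-180 cells, 2500 cells/well in Opti-MEM with 0.5% dialyzed FBS; compounds tested as titration series, 17 h at 37 degrees C. CCF4 substrate 2.5 h at room temperature; AC50 from 460/530 nm ratio.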
For orientation: In qHTS, concentration-response curves come from the screen itself.

The target of assay [18] is Peroxisome proliferator-activated receptor alpha (Homo sapiens) (UniProt Q07869). Put plainly: qHTS assay for small molecule agonists of the peroxisome proliferator-activated receptor alpha (PPARalpha) signaling pathway (AID 651778). Further: % of control where 0% means no effect. As to conditions: PathHunter PPARalpha complementation, chemiluminescence, 6 h; stronger effect = higher value. Summed up:
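Cells plated at 2,000/well and held overnight at 37 C, 5% CO2, then compound added by pin tool for 6 hr; after PathHunter detection reagent and 60 min at room temperature, chemiluminescence from enzyme complementation was read.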

Assay [19] can be described thus: qHTS assay for cell viability of HEK293 cells (AID 743288). Further: on the % scale 0 is the no-effect control and ±100 the full control effect; nearly all actives have a fitted effect of over 50% in size. The conditions noted are these: ATP luminescence (CellTiter-Glo), 18 h, stronger effect = lower value. In a few lines: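 The Tox21 protocol used parental HEK293 cells treated for 18 h at 37 C with compounds delivered by pintool; ATP-coupled luminescence after 30 min at room temperature gave viability.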
Assay [20] can be described thus: qHTS assay for cell viability of the p53RE-bla HCT-116 cell line (AID 743292). Summed up: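 ATP-based luminescence, 16 h compound exposure at 37 C, p53RE-bla HCT-116 cells at 4,000/well.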

Peroxisome proliferator-activated receptor alpha (Homo sapiens), sequence (Q07869 whole entry, looked up): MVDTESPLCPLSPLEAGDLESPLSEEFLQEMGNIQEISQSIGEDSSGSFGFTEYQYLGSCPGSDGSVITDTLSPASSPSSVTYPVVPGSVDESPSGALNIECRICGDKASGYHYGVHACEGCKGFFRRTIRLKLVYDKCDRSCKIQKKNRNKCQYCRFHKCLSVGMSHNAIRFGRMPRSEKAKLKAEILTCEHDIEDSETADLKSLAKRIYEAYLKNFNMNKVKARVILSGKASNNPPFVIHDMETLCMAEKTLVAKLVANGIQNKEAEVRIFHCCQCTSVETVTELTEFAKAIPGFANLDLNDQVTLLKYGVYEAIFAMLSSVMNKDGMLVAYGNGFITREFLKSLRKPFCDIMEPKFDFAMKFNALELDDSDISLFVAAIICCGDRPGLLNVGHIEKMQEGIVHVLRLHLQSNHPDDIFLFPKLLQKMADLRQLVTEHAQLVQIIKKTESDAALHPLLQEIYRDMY

For the molecule `N#CC(Cl)(Cl)Cl`, the molecule was classed as inactive in assay [1], in [2], in assay [3], in assay [4], in assay [5] and in [6]. The outcome in assay [8] was inactive. For the same molecule, the Potency result in [7], in [9], in assay [10], in assay [11], in assay [12] and in assay [13] was “inactive” throughout. Further, the Potency entry in [14], in assay [15], in assay [16], in [17] and in assay [20] was “inactive” each time. Also, the max response in assay [18] is 9.56%; in assay [19] it was -13%.
On to `O=[N+]([O-])c1c(Cl)c(Cl)c(Cl)c(Cl)c1Cl`, for which the result in [1], in assay [2], in [3], in assay [4], in assay [6] and in [8] was inactive. Further, the Potency entry in assay [7], in assay [9], in assay [10], in assay [11], in [12] and in assay [13] was “inactive” throughout. Moreover, the Potency result in assay [14], in assay [15], in assay [16], in [17] and in [20] was “inactive” throughout. The max response in assay [18] was 3.1% and -1.25%; in assay [19] it was -12.6% and -27.3%.
For `Nc1ccc(Oc2ccc(N)cc2)cc1`, the molecule was classed as inactive in assay [1], in [2], in assay [3], in [4], in assay [5] and in assay [6]. In addition, in assay [8], the outcome was inactive. Further, the Potency result in [7], in [9], in assay [10], in assay [11], in assay [12] and in assay [13] was “inactive” each time. Besides, the Potency entry in assay [14], in assay [15], in [16], in assay [17] and in [20] was “inactive” in each case. Moreover, the max response was -1.7% and -2.66% in [18]; -1.7% and -3.88% in [19].
In the case of `C=CCCC#N`, the result in [1], in [2], in assay [3], in assay [4], in assay [5] and in [6] was inactive. Also, the call in [8] was inactive. Also, the Potency entry in assay [7], in assay [9], in [10], in [11], in [12] and in [13] was “inactive” each time. For the same molecule, the Potency result in [14], in assay [15], in assay [16], in [17] and in [20] was “inactive” throughout. Further, the max response in [18] is -3.78%; in assay [19], -20.1%.
For the molecule `O=[N+]([O-])/C=C/c1ccccc1`, the molecule was classed as inactive in [2], in [4], in assay [5], in assay [6] and in assay [8]. Further, the values for the Potency in assay [7], in assay [10] and in assay [11] were 50.1 µM (active), 50.1 µM (active) and 39.8 µM (active), respectively. The Potency entry in [15], in [16], in assay [17] and in assay [20] was “inactive” throughout. The max response in [18] is -1.42%; in [19], -10.7%.
For `CCCCC#N`, the result in assay [1], in assay [2], in assay [3], in assay [4], in assay [5] and in assay [6] was inactive. Further, the molecule was classed as inactive in [8]. Besides, the Potency entry in assay [7], in [9], in [10], in assay [11], in [12] and in assay [13] was “inactive” throughout. In addition, the Potency entry in assay [14], in assay [15], in assay [16], in [17] and in [20] was “inactive” each time. For the same molecule, the max response was -3.73% in assay [18] and 2.15% in assay [19].
As to `CC(C)(C)c1ccccc1O`, the outcome in assay [1], in [2], in [3], in [4], in assay [5] and in assay [6] was inactive. Besides, in assay [8], the outcome was inactive. Besides, the Potency result in assay [7], in assay [9], in [10], in assay [11], in [12] and in assay [13] was “inactive” each time. For the same molecule, the Potency result in assay [14], in assay [15], in assay [16], in assay [17] and in assay [20] was “inactive” throughout. Besides, the max response in assay [18] is -7.23% and -1.41%; in [19] it was -7.55% and -11.9%.
